{
  "source": "the supplement of paper PMC6411743",
  "molecular_target": "T1, UniProt Q92796-3|Q5JUW8|Q92796",
  "T1 sequence (whole entry)": "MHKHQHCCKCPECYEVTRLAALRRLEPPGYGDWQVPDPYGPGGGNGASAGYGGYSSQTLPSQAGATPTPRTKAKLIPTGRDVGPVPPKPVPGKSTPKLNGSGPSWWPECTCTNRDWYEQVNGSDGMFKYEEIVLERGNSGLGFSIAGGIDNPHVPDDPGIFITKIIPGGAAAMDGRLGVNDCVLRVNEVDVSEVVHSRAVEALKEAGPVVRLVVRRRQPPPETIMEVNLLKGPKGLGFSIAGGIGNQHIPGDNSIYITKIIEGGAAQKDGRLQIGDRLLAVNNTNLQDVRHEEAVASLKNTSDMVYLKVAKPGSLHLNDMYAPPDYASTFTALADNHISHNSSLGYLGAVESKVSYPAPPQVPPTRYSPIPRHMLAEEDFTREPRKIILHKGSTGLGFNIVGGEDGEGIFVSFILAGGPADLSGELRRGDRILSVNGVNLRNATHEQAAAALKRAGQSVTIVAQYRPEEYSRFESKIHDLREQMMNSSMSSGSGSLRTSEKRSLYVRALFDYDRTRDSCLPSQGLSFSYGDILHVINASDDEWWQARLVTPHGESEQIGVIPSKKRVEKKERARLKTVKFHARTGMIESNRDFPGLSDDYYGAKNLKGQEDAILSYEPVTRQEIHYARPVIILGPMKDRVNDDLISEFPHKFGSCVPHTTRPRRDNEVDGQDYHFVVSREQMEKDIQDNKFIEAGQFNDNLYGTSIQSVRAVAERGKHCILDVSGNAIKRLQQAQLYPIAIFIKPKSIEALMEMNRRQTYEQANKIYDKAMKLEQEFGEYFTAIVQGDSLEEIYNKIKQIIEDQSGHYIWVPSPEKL",
  "test": "NP40-soluble protein abundance relative to vehicle (solubility fold change) (ratio); higher = more soluble protein in presence of GTP",
  "in_short": "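Jurkat crude lysate prepared with a Dounce homogeniser was treated at eight concentrations spanning 0.1 to 10 mM, 10 min at room temperature then 3 min at 37 °C. Solubilisation with 0.8% NP40 and benzonase and ultracentrifugation preceded TMT labelling of the supernatant for LC-MS/MS. Fold change against the detergent-processed vehicle was determined per replicate from vsn-normalised intensities, across three independent experiments.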",
  "note": "± gives the standard deviation of the averaged measurements. Of roughly 5,400 targets only a part is listed; those with the largest changes were picked by preference.",
  "data": [
    {"molecule": "Nc1nc2c(ncn2[C@@H]2O[C@H](COP(=O)(O)OP(=O)(O)OP(=O)(O)O)[C@@H](O)[C@H]2O)c(=O)[nH]1", "note": "[guanosine triphosphate]", "values": [
      {"measurement": "NP40-soluble protein abundance", "setting": "concentration: 0.1mM", "result": "1.15 ± 0.034"},
      {"measurement": "NP40-soluble protein abundance", "setting": "concentration: 0.5mM", "result": "1.17 ± 0.023"},
      {"measurement": "NP40-soluble protein abundance", "setting": "concentration: 1mM", "result": "1.17 ± 0.037"},
      {"measurement": "NP40-soluble protein abundance", "setting": "concentration: 2mM", "result": "1.17 ± 0.038"},
      {"measurement": "NP40-soluble protein abundance", "setting": "concentration: 4mM", "result": "1.13 ± 0.03"},
      {"measurement": "NP40-soluble protein abundance", "setting": "concentration: 6mM", "result": "1.12 ± 0.07"},
      {"measurement": "NP40-soluble protein abundance", "setting": "concentration: 8mM", "result": "1.18 ± 0.018"},
      {"measurement": "NP40-soluble protein abundance", "setting": "concentration: 10mM", "result": "1.14 ± 0.037"}
    ]}
  ]
}
